Results reported in PubChem BioAssay (NCATS).
Inconclusive results are not listed. Entries that show only a call come without a potency. Calls of active or inactive are those of the source. Calls follow the shape of the dose curve; as a rule, active = well fitted curve in the direction sought with a large enough effect; inconclusive = small, poorly fitted or top-dose-only effect, or another doubt; inactive = no such curve, though single readings can be large; an effect the other way counts as inactive or inconclusive.

Key:
[1] = target: Cellular tumor antigen p53 (Homo sapiens) (UniProt P04637); assay: Primary qHTS for small molecule compounds that upregulate eGFP-tagged delta133p53alpha (in N-terminal) cells. (AID 2060322); details: NCI-H358 eGFP-delta133p53alpha fluorescence, 24 h; activation: hits give high values; also: nearly all actives have a fitted effect of over 75% in size; also: potency is read from the fitted curve at half-maximal effect
Sequence of Cellular tumor antigen p53 (Homo sapiens) (P04637 whole entry, looked up): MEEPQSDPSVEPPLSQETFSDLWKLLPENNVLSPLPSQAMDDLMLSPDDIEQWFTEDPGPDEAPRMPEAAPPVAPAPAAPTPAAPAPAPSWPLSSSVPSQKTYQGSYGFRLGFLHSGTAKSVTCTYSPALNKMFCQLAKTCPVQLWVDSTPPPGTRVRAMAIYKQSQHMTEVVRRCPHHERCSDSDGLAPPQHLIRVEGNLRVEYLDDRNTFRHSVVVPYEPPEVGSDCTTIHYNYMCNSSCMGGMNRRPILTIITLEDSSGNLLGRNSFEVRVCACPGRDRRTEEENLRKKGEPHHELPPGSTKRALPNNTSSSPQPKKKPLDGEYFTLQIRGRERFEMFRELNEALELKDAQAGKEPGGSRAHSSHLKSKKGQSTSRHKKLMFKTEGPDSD
Outline: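 NCI-H358 cells pre-induced 24 h with 10 ng/ml doxycycline to express N-terminal eGFP-delta133p53alpha, then dosed 24 h at 37C without doxycycline; fixed, Hoechst-stained, GFP intensity by laser scanning cytometry, normalized to DMSO (0%) and 57.5 uM 5-azacytidine (100%).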

[2] = target: Aldehyde dehydrogenase, mitochondrial (Homo sapiens) (UniProt P05091); assay: qHTS for Inhibitors of the Aldehyde Dehydrogenase Family (ALDH2) Primary screen (AID 2061308); details: ALDH2 enzyme inhibition qHTS, 1536-well; series mostly up to 56 µM; also: nearly all actives have a fitted effect of over 55% in size
[3] = target: Retinaldehyde dehydrogenase 3 (Homo sapiens) (UniProt P47895); assay: qHTS for Inhibitors of the Aldehyde Dehydrogenase Family (ALDH1A3) Primary screen (AID 2061315); details: ALDH inhibition qHTS; series mostly up to 56 µM

SMILES	activation [1]	Potency [2]	Potency [3]	Potency [1]	activity change, negative = inhibition [2]	activity change, negative = inhibition [3]
CC1(C)CC[C@]2(C(=O)O[C@@H]3O[C@H](CO)[C@@H](O)[C@H](O)[C@H]3O)CC[C@]3(C)C(=CCC4[C@@]5(C)CC[C@H](O[C@@H]6O[C@H](C(=O)O)[C@@H](O)[C@H](O)[C@H]6O)[C@@](C)(CO)C5CC[C@]43C)C2C1 (some centres undefined)	-1.53% (inactive)	inactive	inactive			
CCOC(=O)C(CCc1ccccc1)NC(C)C(=O)N1C(=O)N(C)CC1C(=O)O (centres undefined)	-5.25% (inactive)	inactive	inactive			
CC(C)(C)Nc1nc2cc(Cl)c(Cl)cc2nc1S(C)(=O)=O		inactive	inactive	3.38 µM (active)		
Fc1ccccc1CNCc1ccc(-c2ccnc3[nH]ccc23)cc1	7.14% (inactive)	inactive	inactive			
CC(C)C1(O)C=C2C(=O)CC3C(C)(C(=O)O)CCCC3(C)C2CC1 (centres undefined)	-12.2% (inactive)	inactive	inactive			
O=C1N(CC2CCCCN2)CCN1c1ccccc1 (centres undefined)	5.73% (inactive)	inactive	inactive			
C/C=C(/C)C(=O)OC1CC(C)(C)CC2C3=CCC4C5(C)CCC(OC6OC(C)C(OC7OC(C(=O)O)C(O)C(OC8OC(CO)C(O)C(O)C8OC8OC(CO)C(O)C(O)C8O)C7O)C(O)C6O)C(C)(C)C5CCC4(C)C3(C)C(OC(=O)/C=C/C=C/C=C/CCC)C(OC(C)=O)C12CO (centres undefined)	14.5% (inactive)				6.9% [at 11.2 µM] (inactive)	9.07% [at 11.2 µM] (inactive)
COC(=O)C1=COC(OC2OC(CO)C(O)C(O)C2O)C2C(COC(=O)/C=C/c3ccc(O)cc3)C(O)C(O)C12 (centres undefined)	-6.87% (inactive)	inactive	inactive			
C[C@]12CC/C(=N\OCC(=O)O)C=C1CC[C@@H]1[C@@H]2[C@@H](O)C[C@@]2(C)[C@H]1CC[C@]2(O)C(=O)CO	5.67% (inactive)	inactive	inactive			
C[C@@]1(O)[C@H](O)[C@@H](CO)O[C@H]1n1cnc2c(=O)[nH]c(N)nc21	-12.3% (inactive)	inactive	inactive			
CCC1C(=O)OC23C=C[C@@H]4C(C(=O)O)=CO[C@H](O[C@@H]12)[C@@H]43 (some centres undefined)	7.63% (inactive)	inactive	inactive			
CC[C@@H](O)C[C@@H]1C(C)=C[C@@H]2CCCC[C@@H]2[C@@]1(C)C(=O)O	-6.87% (inactive)	inactive	inactive			
OC[C@H]1O[C@@H](n2cnc3c(NCc4ccc(O)cc4)ncnc32)[C@H](O)[C@@H]1O	13.7% (inactive)	inactive	inactive			
O=C(NOC[C@H](O)CO)c1ccc(F)c(F)c1Nc1ccc(I)cc1F	8.59% (inactive)	inactive	inactive			
C[C@@H]1O[C@@H](O[C@H]2[C@@H]3C=CO[C@@H](O[C@@H]4O[C@H](CO)[C@@H](O)[C@H](O)[C@H]4O)[C@@H]3[C@@]3(CO)O[C@@H]23)[C@H](O)[C@H](OC(=O)/C=C/c2ccc(O)cc2)[C@H]1OC(=O)/C=C/c1ccc(O)cc1	-13% (inactive)	inactive	inactive			
C=CC(C)(O)CC/C=C(/C)COC(=O)C(C)C1CCC(C)(C=C)O1 (centres undefined)	5.36% (inactive)	inactive	inactive			
CC1OC(O[C@H]2CC[C@@]3(C)C(CC[C@]4(C)C3CC=C3C5CC(C)(C)CC[C@]5(C(=O)OC5OC(CO)C(OC6OCC(OC7OCC(O)C(O)C7O)C(O)C6O)C(O)C5O)CC[C@]34C)C2(C)C)C(O)C(O)C1OC1OC(CO)C(O)C(OC2OC(CO)C(O)C(O)C2O)C1O (some centres undefined)	9.16% (inactive)				8.06% [at 11.2 µM] (inactive)	8.31% [at 11.2 µM] (inactive)
O=C(Nc1c(-c2cccs2)nc2ccccn12)c1ccc(Cl)cc1	-8.59% (inactive)	inactive	inactive			
C[C@@]1(O)[C@H](O)[C@@H](CO)O[C@H]1n1ccc(N)nc1=O	0.333% (inactive)	inactive	inactive			
CN1CCc2nc(C(=O)N[C@@H]3C[C@@H](C(=O)N(C)C)CC[C@@H]3NC(=O)C(=O)Nc3ccc(Cl)cn3)sc2C1	1.91% (inactive)	inactive	inactive			
O=C1NC(Cc2c[nH]c3ccccc23)C(=O)NC1Cc1cnc[nH]1 (centres undefined)	-5.36% (inactive)	inactive	inactive			
O=C1Nc2ccccc2C(O)(c2ccccc2)C1O (centres undefined)	0.763% (inactive)	inactive	inactive			
Nc1nc2c(nc(Sc3ccc(Cl)cc3)n2[C@@H]2O[C@@H]3COP(=O)(O)O[C@H]3[C@H]2O)c(=O)[nH]1	1% (inactive)	inactive	inactive			
